Screening results from PubChem BioAssay.
CYP2C9 inh: blockers of cytochrome P450 2C9 activity – biochemical, luminescence, ADME assay, primary screen; P11712; CYP2C9 Supersomes, luciferin-H conversion; inhibition, % at 5 µM; actives 20% (n = 96,000);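 active = blocking of liver enzyme CYP2C9 beyond about 50% at 5 µM, limit read from the data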
Cav32 inh: Cav3.2 calcium influx blockers – cell-based, Fluo-4 calcium fluorescence, FDSS, MLSMR library, primary screen; Voltage-dependent T-type calcium channel subunit alpha-1H (Homo sapiens), O95180; Cav3.2-expressing cells; stronger effect = lower value; B-score at 10 µM; actives 4% (n = 100,000);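 active = single-dose well whose peak fluorescence ratio is a statistical outlier from its plate by either plate-standardised score or position-corrected B-score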
CYP2C9 act: human CYP2C9 activators, primary screen, biochemical, luminescence. activation factor at 5 µM. recombinant CYP2C9, luciferin-H conversion; stronger effect = higher value; factor 1 = untreated enzyme, 0 = blocked. AID 1024, 2008. actives 1.4% (n = 96,000). Cytochrome P450 2C9 (Homo sapiens), P11712;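 active = activation factor of 2 or more for CYP2C9 at a 5 µM dose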;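 also: 0 = sulfaphenazole-blocked wells and 1 = vehicle-only wells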
Pyk2 oligo antag: antagonists of Pyk2 self-association, primary screen, Q293 cells, FERM NanoBiT luminescence, HTS; Protein-tyrosine kinase 2-beta (Homo sapiens), Q14289; stronger effect = lower value; z-score (the deposit names both 25 µM and 10 µM); actives 0.83% (n = 99,000); AID 1347419, 2020;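 active = Z-score of -3 or lower, scaled per plate to the spread of control and sample wells; inactive = z-score above -3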;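 also: negative z-score means lost luminescence so less FERM oligomerization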
CYP2C19 act: human CYP2C19 activators, primary screen, biochemical, luminescence. activation factor at 5 µM. AID 1025, 2008. recombinant CYP2C19, luciferin-H EGE luminescence; stronger effect = higher value; 0 = fully inhibited enzyme, 1 = untreated enzyme. 96,000 tested, under 10 active. Cytochrome P450 2C19 (Homo sapiens), P33261;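 active = activation factor of at least 2 at 5 µM in the primary screen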;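 also: 0 = wells with 2.5 mM tranylcypromine and 1 = vehicle-only wells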
Target sequence (P33261 whole entry, looked up): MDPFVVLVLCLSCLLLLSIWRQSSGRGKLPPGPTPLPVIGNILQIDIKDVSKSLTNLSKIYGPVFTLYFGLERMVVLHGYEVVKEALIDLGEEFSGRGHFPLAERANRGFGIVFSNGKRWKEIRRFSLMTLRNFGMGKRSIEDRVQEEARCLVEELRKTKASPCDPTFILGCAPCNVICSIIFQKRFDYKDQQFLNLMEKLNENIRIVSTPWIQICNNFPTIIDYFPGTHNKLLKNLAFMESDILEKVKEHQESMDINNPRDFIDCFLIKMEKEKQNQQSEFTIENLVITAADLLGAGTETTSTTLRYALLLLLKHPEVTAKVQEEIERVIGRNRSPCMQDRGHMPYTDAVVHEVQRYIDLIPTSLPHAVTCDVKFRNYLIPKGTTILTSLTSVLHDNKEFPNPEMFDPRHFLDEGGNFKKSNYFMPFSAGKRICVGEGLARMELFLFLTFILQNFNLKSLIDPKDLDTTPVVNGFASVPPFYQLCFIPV
CYP2C19 inhib: blockers of cytochrome P450 2C19 activity – biochemical, luminescence, ADME assay, primary screen; P33261; CYP2C19 Supersomes, luciferin-H EGE luminescence, 30 min; inhibition, % at 5 µM; actives 21% (n = 96,000);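 active = CYP2C19 inhibition above a set limit at 5 µM in the primary screen, cut at about 50% in these data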;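 also: plate controls were negative control wells for no effect and 2.5 mM tranylcypromine positive control for full effect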
* = called active by the depositor; . = no result given. In the library only some 27% were active in any assay of this set; here they are far more common.

SMILES | CYP2C9 inh | Cav32 inh | CYP2C9 act | Pyk2 oligo antag | CYP2C19 act | CYP2C19 inhib
CCOC(=O)N1CCC(N(C(=O)Nc2ccc(Cl)c(Cl)c2)C(C)CC)CC1 (centres undefined) | 84* | -3.2 | 0.2 | 0.58 | 0.1 | 89*
CCCCC(CCC(=O)Nc1ccccc1C(=O)OCC)C(=O)O (centres undefined) | 59* | 0.47 | 0.4 | 1.2 | 1.1 | -11
CC(C)CCNC(=O)C1CCCCN1S(=O)(=O)c1ccc(F)cc1 (centres undefined) | 37 | 0.31 | 0.6 | -0.55 | 0.9 | 12
CC(=O)N1c2ccccc2NC(=O)C1(C)C | -7 | 0.8 | 1.1 | -0.19 | 1 | 1
COc1ccc2nc(NC(=O)CCNS(=O)(=O)c3ccc4c(c3)oc(=O)n4C)sc2c1 | -7 | . | 1.1 | 2.2 | 0.9 | 6
COc1cc(-c2nnc(SCC3(c4ccccc4)OCCO3)o2)cc(OC)c1OC | -65 | -1.3 | 1.6 | -0.94 | 0.2 | 76*
CCOc1ccc(N(CC(=O)N2CCc3ccccc32)S(=O)(=O)c2c(C)noc2C)cc1 | 19 | -1.7 | 0.8 | . | 0.8 | 16
Cc1ccc(S(=O)(=O)c2cnc(-c3ccccc3)nc2Oc2ccccc2)cc1 | 6 | 0.2 | 0.9 | . | 1 | 2
O=C(Nc1cccnc1Cl)C1c2ccccc2Oc2ccccc21 | 48 | 0.0059 | 0.5 | -0.55 | 0.3 | 70*
COc1ccccc1N1CCN(Cc2cccs2)CC1 | 36 | -0.083 | 0.6 | -0.37 | 0.1 | 94*
O=C(C1CC1)N1CCN=C1SCc1cccc(C(F)(F)F)c1 | 70* | -1.6 | 0.3 | 0.3 | 0 | 95*
COC(=O)C1=[N+]([O-])OC(C(=O)OC)C1c1c[nH]c2ccccc12 (centres undefined) | 13 | 0.73 | 0.9 | -0.17 | 0.8 | 21
CCOc1ccc(OCC)c(NC(=O)CN2CCN(c3cccc(C)c3C)CC2)c1 | . | -0.68 | . | -0.06 | . | .
O=C(COC(=O)[C@H](Cc1c[nH]c2ccccc12)NC(=O)c1cccs1)NCc1ccccc1 | . | . | . | 0.67 | . | .
COc1cccc(C2NC(=O)NC(O)(C(F)(F)F)C2C(=O)c2cccnc2)c1OC (centres undefined) | 49 | 1.3 | 0.5 | 0.1 | 0.1 | 92*
O=C1Nc2ccccc2C12OC1CCCCC1O2 (centres undefined) | -23 | -1.7 | 1.2 | 0.21 | 1.1 | -14
CCN(CC)C(=O)c1ccc(COc2ccccc2Br)o1 | -15 | -0.64 | 1.2 | 0.44 | 0.6 | 40
Cc1c(C(=O)NCCC2=CCCCC2)oc2ccc(S(=O)(=O)N3CCOCC3)cc12 | 43 | -4.1* | 0.6 | -1.6 | 0.8 | 19
NC(=O)CSc1nc2sc3c(c2c2ncnn12)CCCC3 | 18 | 1.2 | 0.8 | 0.62 | 0.8 | 16
CCOC(=O)CSc1nc2sccc2c(=O)[nH]1 | 15 | 0.81 | 0.8 | 2.1 | 1 | 4
O=C(O)CCn1c(SCc2ccccc2)nc2ccccc21 | 8 | 0.066 | 0.9 | 0.65 | 1 | 3
COc1ccc(-n2nnnc2SCC(=O)N2C(C)CCCC2C)c(OC)c1 (centres undefined) | -87 | 0.52 | 1.9 | 1.2 | 0.2 | 75*
Cc1ccc(C23CC4CC(CC(C(=O)N5CCOCC5)(C4)C2)C3)cc1 | 57* | 0.29 | 0.4 | -0.96 | 0.2 | 76*
CC1(C)C2CCC1(C)C(OC(=O)CSc1nc(N)cc(=O)[nH]1)C2 (centres undefined) | -1 | -0.0055 | 1 | 0.01 | 0.8 | 22
O=C1N2CN(C(c3ccccc3)c3ccccc3)CN=C2SC1(CO)CO | 2 | . | 1 | 0.11 | 0.9 | 8
SMILES | CYP2C9 inh | Cav32 inh | CYP2C9 act | Pyk2 oligo antag | CYP2C19 act | CYP2C19 inhib
O=C(CN1CCN(Cc2ccccc2F)C1=O)NCc1cccnc1 | 26 | 0.57 | 0.7 | . | 1 | -1
COCCn1c(C)cc(C2=NNC(=Nc3ccccc3F)SC2)c1C | 38 | -4.4* | 0.6 | 0.14 | 0.5 | 53*
Clc1ccc(Cl)c(-c2nn3c(COc4ccccc4)nnc3s2)c1 | 50* | 2.2 | 0.5 | 0.73 | 0.7 | 29
CS(=O)(=O)N(CC(=O)N1CCC(C(N)=O)CC1)c1ccc(Cl)c(C(F)(F)F)c1 | -4 | -0.92 | 1 | 0.21 | 1.1 | -5
Cn1ccnc1SCC(=O)Nc1cccc(C(F)(F)F)c1 | -52 | 0.037 | 1.5 | 0.66 | 0.1 | 87*
O=C1CCC([N+](=O)[O-])C(c2ccc(Cl)cc2)N1 (centres undefined) | -6 | 1.2 | 1.1 | 3.3 | 1 | -5
Cn1c(-c2ccc(F)cc2)cnc1NCc1cccc(F)c1 | 37 | -0.12 | 0.6 | -0.2 | 0.5 | 53*
N#CC1=C(N)Oc2cc(O)ccc2C1c1ccccc1 (centres undefined) | 77* | -2.7 | 0.2 | -1.1 | 0.3 | 65*
COc1ccc(-c2nc(Cn3c(SCc4ccc(F)cc4)nc4ccncc43)c(C)o2)cc1OC | 90* | -1.1 | 0.1 | . | 0.1 | 89*
CCOC(=O)C1CCCN(C(=O)c2sc3nc(-c4ccc(OC)cc4)cn3c2C)C1 (centres undefined) | 39 | . | 0.6 | 0.61 | 0.6 | 43
O=C(O)C1C2C=CC3(CN(Cc4ccncc4)C(=O)C13)O2 (centres undefined) | . | -0.24 | . | 2.7 | . | .
O=C(COc1ccc(Cl)cc1Br)N1CCN(c2ccccc2)CC1 | -12 | -0.4 | 1.1 | 1.8 | 0.6 | 45
c1ccc(CCn2c(SCc3ccccc3)nnc2-c2ccncc2)cc1 | . | -0.16 | . | -0.25 | . | .
COc1cnn(-c2cc(Oc3ccc(C)cc3)ncn2)c(=O)c1Cl | 7 | 0.42 | 0.9 | -0.83 | 0.3 | 74*
CC1CCN(c2cc(=O)n(C3CCCCC3)c(=O)[nH]2)CC1 | -3 | 2.3 | 1 | . | 1 | -4
CC1(C)CSC(=S)N1S(=O)(=O)c1ccccc1 | 31 | 0.67 | 0.7 | -0.72 | 0.2 | 75*
CC(C)[C@H](NC(=O)Nc1ccccc1F)C(=O)O | -14 | 0.29 | 1.1 | -0.52 | 1.2 | -18
O=C(Nc1ccccc1)[C@@H]1CC=C[C@@H]2CCN(Cc3ccc(Cl)c(Cl)c3)C(=O)[C@@H]21 | . | -2.3 | . | . | . | .
O=S(=O)(Nc1ccc2c(c1)oc1ccccc12)N1CCCC1 | 89* | -5.9* | 0.1 | -2.1 | 0.5 | 47
O=C(c1cccnc1)N1CCN(Cc2cccc(Br)c2)CC1 | 27 | 0.44 | 0.7 | 1.4 | 0.1 | 94*
CCOc1cc(/C=C2/C(=N)N3C=CSC3=NC2=O)ccc1OCCCOc1ccccc1C | 74* | -0.008 | 0.3 | 0.33 | 0.6 | 36
CC(=O)N(C(C)=O)c1c(C#N)c(C)n(-c2ccccc2)c1C(=O)c1ccccc1 | 9 | 0.66 | 0.9 | 1 | 0.3 | 71*
CSC1=NCCN1C(=O)c1ccc(Br)o1 | 2 | -0.12 | 1 | . | 0.9 | 9
